# Experimental data taken from ChEMBL document CHEMBL3988442, “University of Dundee, Small-Polar-MMV Screening Library” (2021).
# In all, about 69,000 compounds went through this assay and about 1,000 (1.4%) showed an effect of 50% or more. Many of the other results were omitted from the sample, so strong results are more common in it than they were.
# System: Leishmania donovani
# Experiment: Leishmania intramacrophage assay
# Type: functional, organism-based
# Set-up: scale not given: in the data most compounds retested in dose-response had high values
compound,measurement,setting,value
CCc1cc(N2CCC(NCc3ccc(C)o3)CC2)ncn1,Percent Effect,"30.3 µM, […]",57.16%
CCc1cc(N2CCC(Nc3ccc(Cl)cn3)CC2)ncn1,Percent Effect,"30.3 µM, […]",39.5%
Cc1ccc(N2CCCC(NCc3ccc(C)o3)C2)nn1 (centres undefined),Percent Effect,"30 µM, 30.03 µM",1.465%
COc1c(CNCCNC(=O)c2ccccc2)c(C)nn1C.Cl,Percent Effect,30 µM,37.81%
Cc1nc(C)n(CC2CCCCN2CCOc2cccc(C#N)c2)n1 (centres undefined),Percent Effect,30 µM,14.77%
Cc1noc(C(C)N2CCN(c3ncnc4sccc34)CC2)n1 (centres undefined),Percent Effect,"30.3 µM, […]",61.64%
CCc1noc(C(C)N2CCN(c3ncnc4sccc34)CC2)n1 (centres undefined),Percent Effect,"30.3 µM, […]",17.92%
Cc1noc(C(C)N2CCN(c3ncnc4ccccc34)CC2)n1 (centres undefined),Percent Effect,"30.3 µM, […]",-13.38%
Cc1cnn(C2CCCN(C(=O)c3cc[nH]n3)C2)c1 (centres undefined),Percent Effect,"30.3 µM, […]",9.905%
CCC(CN1CCCC1)NC(=O)C1(c2ccc(F)cc2)CC1 (centres undefined),Percent Effect,"30.3 µM, […]",52.84%
CCC(CN1CCCCC1)NC(=O)C1(c2ccc(F)cc2)CC1.O=C(O)CC(O)(CC(=O)O)C(=O)O (centres undefined),Percent Effect,"30.3 µM, […]",18.07%
CCC(CN1CCCC1)NC(=O)C1(c2cccc(F)c2)CC1.O=C(O)CC(O)(CC(=O)O)C(=O)O (centres undefined),Percent Effect,"30.3 µM, […]",43.99%
COCCCN1CCCN(C(C)c2nc(C3CC3)no2)CC1 (centres undefined),Percent Effect,"30 µM, 30.03 µM",35.53%
CCOc1ccc(C(=O)N(C)Cc2nccn2CC(F)(F)F)cc1,Percent Effect,"30.3 µM, […]",3.454%
CCC(C)c1ccc(NC(=O)C2CCN(C(=O)N(C)C)CC2)cc1 (centres undefined),Percent Effect,"30.3 µM, […]",18.48%
CCOc1ccnc(N2CCN(C(=O)c3ccncc3)CC2)n1,Percent Effect,30 µM,-11.04%
Cn1cc(CN2CCC3(CC2)CC(c2ccncc2)C(=O)N3)cn1.O=C(O)C(F)(F)F.O=C(O)C(F)(F)F (centres undefined),Percent Effect,"30 µM, 30.03 µM",3.212%
Cc1nc[nH]c1CN(C)CC1CCCN(CCc2ccc(Cl)cc2)C1 (centres undefined),Percent Effect,"30 µM, 30.03 µM",95.69%
COc1ccc(CCN2CCCC(CN(C)Cc3[nH]cnc3C)C2)cc1 (centres undefined),Percent Effect,"30.3 µM, […]",-2.681%
Cc1nc(C)n(CC2CCCN(CCc3ccncc3)C2)n1 (centres undefined),Percent Effect,"30 µM, 30.03 µM",27.42%
Cc1nc[nH]c1CN1CCC(C2CCN(CCc3ccccc3)C2)CC1 (centres undefined),Percent Effect,"30.3 µM, […]",22.99%
CN(Cc1cccc(O)c1)CC1CCCN(CCc2ccc(Cl)cc2)C1 (centres undefined),Percent Effect,"30 µM, 30.03 µM",95.8%
Cc1cc(CN2CCC(C3CCN(CCc4ccccc4)C3)CC2)[nH]n1 (centres undefined),Percent Effect,"30.3 µM, […]",16.23%
COc1ccccc1CCN1CCCC(CN(C)Cc2cc(C)n[nH]2)C1 (centres undefined),Percent Effect,"30.3 µM, […]",19.41%
CCN(CC1CCCN(CCc2cccc(OC)c2)C1)C(=O)CN(C)C (centres undefined),Percent Effect,"30.3 µM, […]",48.28%
CCOCCC(=O)N(C)Cc1noc(C(C)C)n1,Percent Effect,"30.3 µM, […]",0.5615%
COc1cccc(OCC2CCCN(C(=O)c3ncc(F)cc3F)C2)c1 (centres undefined),Percent Effect,"30.3 µM, […]",9.755%
Cc1ccc(-c2cnnc(N3CCCC3c3nonc3C)n2)o1 (centres undefined),Percent Effect,"30.3 µM, […]",17.41%
Cc1ccc(OCC(=O)Nc2ncccc2OC(F)F)cc1,Percent Effect,"30.3 µM, […]",23.14%
Cc1ccc(C(=O)NCCCNc2ccc(C(F)(F)F)cn2)cc1,Percent Effect,30 µM,23.85%
Cc1noc(CN2CCN(C(=O)N(C)C)CC2)n1,Percent Effect,30 µM,8.701%
COc1cccc2c1OCC(NC(=O)NCCC(N)=O)C2 (centres undefined),Percent Effect,"30.3 µM, […]",-3.86%
CC1CCC(NCCCN2CCOCC2)CC1 (centres undefined),Percent Effect,"30.3 µM, […]",41.59%
Cc1ccc(C)c(-n2ncc(C(=O)NCC3COC(C)(C)O3)c2N)c1 (centres undefined),Percent Effect,"30.3 µM, […]",6.712%
CC1CCN(c2ccc(CNC(=O)NCCn3ccnc3)cn2)CC1,Percent Effect,"30.3 µM, […]",-10.4%
OC1CCN(C2CCN(c3ccc(Cn4ccnc4)cn3)CC2)CC1,Percent Effect,"30.3 µM, […]",61.02%
c1cn(Cc2ccc(N3CCCN(C4CCCC4)CC3)nc2)cn1,Percent Effect,"30.3 µM, […]",60.72%
Fc1ccc(N2CCCN(c3ccc(Cn4ccnc4)cn3)CC2)cc1,Percent Effect,"30.3 µM, […]",41.56%
c1csc(CN2CCCN(c3ccc(Cn4ccnc4)cn3)CC2)c1,Percent Effect,"30.3 µM, […]",43.35%
CN(CC1CCN(c2ccccc2)C1)c1ccc(Cn2ccnc2)cn1 (centres undefined),Percent Effect,"30.3 µM, […]",-5.433%
CC(=O)NC1CCN(C(=O)c2cnc(COc3ccccc3)nc2O)C1 (centres undefined),Percent Effect,"30.3 µM, […]",6.861%
Cc1ccc(CN2CCc3onc(COc4cccnc4)c3C2)s1.O=C(O)C(F)(F)F.O=C(O)C(F)(F)F,Percent Effect,"30.3 µM, […]",-45.52%
O=S(=O)(NCc1ccnc(-n2ccnc2)c1)c1cncc(Cl)c1,Percent Effect,"30.3 µM, […]",-18.27%
COCCNC(=O)Cn1cc(OCc2ccc(F)cc2)c(=O)cc1CO,Percent Effect,"30.3 µM, […]",27.19%
Cc1nnc(N2CC[C@H](OCC3CC3)[C@@H](Cc3ccccc3)C2)s1.O=C(O)C(F)(F)F,Percent Effect,"30 µM, 30.03 µM",51.69%
Cc1nnc(N2CC[C@@H](OCC3CC3)[C@@H](Cc3ccccc3)C2)s1.O=C(O)C(F)(F)F,Percent Effect,"30.3 µM, […]",35.34%
CO[C@@H]1CCN(c2nnc(C)s2)C[C@@H]1Cc1ccccc1.O=C(O)C(F)(F)F,Percent Effect,"30.3 µM, […]",9.959%
O=C(Nc1cnccn1)[C@@H]1COC[C@H]2CN(C3CCC3)C[C@H]21.O=C(O)C(F)(F)F,Percent Effect,"30.3 µM, […]",-10.65%
CCc1nnc(Nc2cccc(C3CCN(CCO)CC3)n2)s1,Percent Effect,"30 µM, 30.03 µM",20.13%
